Compounds with a hit are over-represented: about 2.4% of the library has one in this group of screens.
Pol kappa inh – qHTS for Inhibitors of Polymerase Kappa; AID 588579, 2011; purified Pol kappa, fluorescent DNA synthesis assay, 10 min; hit rate 0.53% among 400,000; Potency, µM (doses to about 107 µM), for the others: at the highest dose activity, negative = inhibition, actives largely listed as inhibitors; further: on the % scale 0 is the no-effect control and ±100 the full control effect
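10 nM Pol kappa was preincubated with compounds for 15 min at room temperature. Reaction started with 50 nM (final) substrate. Fluorescence read kinetically at 0 and 10 min.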
FEN1 inhibitor – qHTS Assay for the Inhibitors of Human Flap endonuclease 1 (FEN1); Recombinant FEN1 flap cleavage, fluorescence, 15 min; Potency, µM (highest dose often 114 µM), inactives show top-dose activity change, negative = inhibition, actives largely listed as inhibitors; hit rate 0.35% among 390,000; further: on the % scale 0 is the no-effect control and ±100 the full control effect; nearly all actives have a fitted effect of over 65% in size
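FEN1 at 10 nM preincubated with compounds 15 min at room temperature, then flap DNA substrate added at 50 nM final. Signal read at 0 and 15 min; concentration-response fitted with four-parameter Hill equation.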
Pol iota inh – qHTS for Inhibitors of Polymerase Iota; DNA polymerase iota (Homo sapiens), Q9UNA4; Pol iota fluorescent replication assay, 10 min; Potency, µM (doses to about 115 µM), without a hit: at the highest dose activity, negative = inhibition, actives largely listed as inhibitors; hit rate 1% among 390,000; AID 588590, 2011
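Fluorescent replication assay read twice, at 0 min and 10 min after adding 50 nM (final) substrate. Enzyme (10 nM) and compounds were first incubated 15 min at room temperature; enzyme-free buffer wells were negative controls.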
Pol beta inh – qHTS Assay for Inhibitors of DNA Polymerase Beta; hit rate 1.3% among 340,000; AID 485314, 2010; Potency, µM (titrated, usually from 114 µM), without a hit: top-dose activity change, negative = inhibition, actives largely listed as inhibitors; Pol beta primer extension/strand displacement, fluorescence kinetic; further: on the % scale 0 is the no-effect control and ±100 the full control effect
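Kinetic readout of DNA synthesis with strand displacement by Pol beta. Compound and 10 nM enzyme sit 15 min at room temperature; 50 nM substrate starts the reaction, read immediately and at 10 min.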
WRN inhibitor – qHTS for Inhibitors of WRN Helicase; Bifunctional 3'-5' exonuclease/ATP-dependent helicase WRN (Homo sapiens), Q14191; WRN helicase unwinding, fluorescent forked duplex, kinetic; Potency, µM (series often up to 114 µM), for the others: at the top dose activity change, negative = inhibition, usual class: inhibitors; hit rate 0.46% among 360,000; AID 651768, 2012; further: on the % scale 0 is the no-effect control and ±100 the full control effect; nearly all actives have a fitted effect of over 55% in size
Target sequence (Q14191 whole entry, looked up): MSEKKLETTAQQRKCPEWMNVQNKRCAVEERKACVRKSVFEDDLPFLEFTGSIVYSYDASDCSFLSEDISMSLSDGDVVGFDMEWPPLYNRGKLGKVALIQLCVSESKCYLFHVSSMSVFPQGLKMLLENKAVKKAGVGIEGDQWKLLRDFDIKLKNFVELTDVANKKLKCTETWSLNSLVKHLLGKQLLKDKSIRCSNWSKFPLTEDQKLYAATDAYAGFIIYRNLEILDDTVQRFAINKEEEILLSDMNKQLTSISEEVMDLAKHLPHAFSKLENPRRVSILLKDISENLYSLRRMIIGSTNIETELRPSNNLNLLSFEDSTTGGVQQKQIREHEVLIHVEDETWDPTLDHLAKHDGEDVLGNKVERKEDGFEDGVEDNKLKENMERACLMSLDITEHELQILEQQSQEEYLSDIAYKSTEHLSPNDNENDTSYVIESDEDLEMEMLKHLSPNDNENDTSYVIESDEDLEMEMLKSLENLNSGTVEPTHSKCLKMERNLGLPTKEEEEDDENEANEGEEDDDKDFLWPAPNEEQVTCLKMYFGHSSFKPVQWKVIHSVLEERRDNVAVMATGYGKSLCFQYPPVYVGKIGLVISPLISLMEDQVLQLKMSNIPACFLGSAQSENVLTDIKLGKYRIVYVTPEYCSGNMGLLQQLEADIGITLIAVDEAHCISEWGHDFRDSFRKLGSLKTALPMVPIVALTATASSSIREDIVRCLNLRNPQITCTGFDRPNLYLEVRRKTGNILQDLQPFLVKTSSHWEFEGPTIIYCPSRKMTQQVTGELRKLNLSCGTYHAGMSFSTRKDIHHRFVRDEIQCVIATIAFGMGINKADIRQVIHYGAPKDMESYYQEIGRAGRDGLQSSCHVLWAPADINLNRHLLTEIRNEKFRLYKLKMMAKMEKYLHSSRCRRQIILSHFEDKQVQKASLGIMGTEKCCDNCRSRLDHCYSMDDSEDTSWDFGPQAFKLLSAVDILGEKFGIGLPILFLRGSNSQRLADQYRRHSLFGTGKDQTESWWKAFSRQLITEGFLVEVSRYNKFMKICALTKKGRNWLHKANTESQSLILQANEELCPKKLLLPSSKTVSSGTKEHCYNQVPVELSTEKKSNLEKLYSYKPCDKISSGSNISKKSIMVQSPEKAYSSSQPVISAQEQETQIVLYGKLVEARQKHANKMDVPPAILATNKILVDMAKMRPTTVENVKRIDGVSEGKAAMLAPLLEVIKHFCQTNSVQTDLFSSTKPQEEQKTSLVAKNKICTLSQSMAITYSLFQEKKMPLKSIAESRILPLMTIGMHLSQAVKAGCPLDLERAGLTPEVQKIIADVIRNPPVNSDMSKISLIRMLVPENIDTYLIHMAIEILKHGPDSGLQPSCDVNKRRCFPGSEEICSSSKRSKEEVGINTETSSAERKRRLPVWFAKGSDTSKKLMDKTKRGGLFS
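Kinetic red-fluorescence monitoring (525/598 nm) tracks WRN helicase activity after 100 nM fluorophore-quencher forked duplex and 2 mM ATP are added to 20 nM enzyme pretreated 15 min at room temperature with compound.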
POLH inh – qHTS for Inhibitors of Polymerase Eta. DNA polymerase eta (Homo sapiens), Q9Y253. recombinant Pol eta, fluorescent DNA replication assay. Potency, µM (top dose mostly 114 µM), inactives show at the top dose activity change, negative = inhibition, most hits filed as inhibitors. hit rate 1.2% among 390,000; further: on the % scale 0 is the no-effect control and ±100 the full control effect
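Pol eta (10 nM) was preincubated with compounds for 15 min at room temperature, after which fluorescent replication substrate (50 nM final) was added to start the reaction. Fluorescence was read kinetically at 0 and 10 min.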
TbPGK inh – qHTS for inhibitors of Phosphogylcerate Kinase: Hit Validation Screen; shares compounds with Pol kappa inh; TbPGK coupled GAPDH assay, Kinase-Glo luminescence; Potency, µM (series often up to 57.5 µM), inactives show at the top dose activity change, negative = inhibition, usual class: inhibitors; hit rate 79% among 500; AID 686980, 2013; further: on the % scale 0 is the no-effect control and ±100 the full control effect; nearly all actives have a fitted effect of over 65% in size
POLI cherry-pick – qHTS for Inhibitors of Polymerase Iota: Confirmatory Assay for Cherry-picked Compounds. shares compounds with Pol kappa inh. Pol iota primer extension, TAMRA/BHQ fluorescence. Potency, µM, actives largely listed as inhibitors. hit rate 77% among 1,500
* = called active by the depositor; ? = inconclusive; · = not tested or not shown; [ ] = remark or other dose. The call rests on the fitted dose curve; in most records, active means well fitted curve in the direction sought with a large enough effect; inconclusive means small, poorly fitted or top-dose-only effect, or another doubt; inactive means no such curve, though single readings can be large; an effect the other way counts as inactive or inconclusive. Potency means the concentration at half of the fitted maximal effect.

SMILES	Pol kappa inh	FEN1 inhibitor	Pol iota inh	Pol beta inh	WRN inhibitor	POLH inh	TbPGK inh	others
Cc1ccnc(NC(=O)c2ccc3c(c2)OCO3)c1	-9.6%	-1.2%	140.2%	2.9%	8.6%	-1.9%	20.6µM*
O=CC(=O)c1ccc(Br)cc1	-3.4%	-6.7%	26.3%	·	·	·	·
COc1ccccc1-c1nc(-c2ccccn2)no1	11.2%	-0.9%	-1.0%	20.0%	-8.4%	-15.1%	18.3µM*
O=C(O)c1cccc(N2CCCC2=O)c1	7.1%	-0.3%	?	-0.4%	-0.9%	-7.8%	·
Cc1ccccc1NC(=O)C1Cc2ccccc2C(=O)O1 (stereo unspecified)	-5.7%	4.3%	6.5%	-8.0%	0.0%	-9.4%	·
Cc1cc(=O)oc2cc(OCC(=O)N/N=C/c3ccccc3O)ccc12	-8.0%	-0.3%	29.4%	3.16µM*	-1.4%	17.8µM*	·	POLI cherry-pick=?
COc1cc(/C=N/Nc2nncn2/N=C/c2ccc(O)c(OC)c2)ccc1O	-8.4%	?	20µM*	2.2%	-10.0%	-32.9%	?
O=C(c1coc(=O)c(Br)c1)N1CCOCC1	?	-10.9%	?	6.31µM*	?	10µM*	29.1µM*
COCc1nnc(NC(=O)C2CCN(C(=O)c3ccccc3)CC2)s1	-4.8%	10.7%	?	·	·	·	·
N[C@@H](CSS(=O)(=O)O)C(=O)O	5.6%[19.4 µM]	·	·	·	·	·	·
CCOc1ccc(/C=C2/SC(=S)N(CCC(=O)Nc3ccc(C(=O)O)cc3)C2=O)cc1	-11.4%	-33.0%	?	-9.4%	-9.0%[11.6 µM]	8.91µM*	·	POLI cherry-pick=21.2*
CC1=C(C(=O)Nc2cccnc2)C(c2cccc(O)c2)n2nc(SCc3ccccc3)nc2N1 (stereo unspecified)	-6.3%[60.1 µM]	-16.7%	79.4µM*	-18.3%	·	?	·	POLI cherry-pick=?
CC(C)=CCc1cc(-c2oc3cc(O)cc(O)c3c(=O)c2O)ccc1O	-14.3%	14.4%	?	·	-4.2%[11.6 µM]	?	-28.3%
COc1ccc(OC)c(N/C=C/C(=O)c2ccccc2)c1	-11.0%	-18.0%	-0.3%	20.7%	-3.9%	0.5%	18.3µM*
COc1ccccc1/C=N/NC(=O)c1ccc(NC(=O)c2cccc([N+](=O)[O-])c2)cc1	·	·	·	3.3%	·	·	·
O=CC(O)C1OC(=O)C(O)C1O (stereo unspecified)	50.1µM*	-7.8%	44.7µM*	·	-30.2%	7.94µM*	3.26µM*
O=C(Nc1ccc2c(c1)OCCO2)c1coc2ccccc2c1=O	-4.1%	2.3%	6.0%	40.6%	-16.3%	?	4.11µM*
Cc1ccc(N2C(=O)/C(=C/c3ccco3)SC2=S)cc1	?	-4.9%	?	?	-13.3%	-23.3%	·
CN(C)C(=O)c1ccc(-c2ccc3ncnc(NCCN4CCOCC4)c3c2)cc1	6.0%[60.1 µM]	·	·	·	·	·	·
O=C(CCN1C(=O)/C(=C/c2ccc(Cl)cc2)SC1=S)Nc1cccc(C(=O)O)c1	-14.6%	?	49.8%	-9.6%	56.2µM*	89.1µM*	·	POLI cherry-pick=?
COc1ccc2nc(NC(=O)c3ccoc3C)sc2c1	-10.0%	-10.4%	-9.7%[58.9 µM]	-0.7%	7.5%	5.3%	10.3µM*
CC1=C(/C=C/C(C)=C/C=C/C(C)=C\CO)C(C)(C)CCC1	4.5%[19.4 µM]	·	·	·	·	·	·
C#Cc1ccc(C(=O)NCc2ccc(N3CCCC3=O)cc2)cc1	?	-8.1%	?	17.8µM*	-13.2%[11.6 µM]	15.8µM*	·	POLI cherry-pick=42.3*
CO[C@H]1OC2O[C@@]3(C)CC[C@H]4[C@H](C)CC[C@@H]([C@H]1C)[C@@]24OO3 (stereo partly specified)	3.4%[60.1 µM]	·	·	·	·	·	·
COc1ccc(C(=O)N/N=C\C(C)=C\c2ccccc2)cc1OC	-42.2%	-4.3%	-26.1%[58.9 µM]	·	-17.3%	4.5%	·
SMILES	Pol kappa inh	FEN1 inhibitor	Pol iota inh	Pol beta inh	WRN inhibitor	POLH inh	TbPGK inh	others
COc1ccc(/C=N/Nc2nncc3ccccc23)cc1	-7.4%	-2.5%	-17.5%	-4.1%	-12.8%	4.6%	18.3µM*
c1ccc2nc(-c3nc4ccccc4o3)ccc2c1	-11.1%	-10.6%	15.6%	-0.2%	?	-3.1%	18.3µM*
Cc1ccc(C(=O)CSc2nnc(-c3ccco3)n2C)cc1	-18.7%	1.1%	21.3%	59.6%	?	-3.5%	·
COc1cc(C)c2ccccc2n1	15.0%	-2.9%	11.9%	·	·	·	·
COc1cccc(/C=N/Nc2ncccc2[N+](=O)[O-])c1OC	-9.5%	1.4%	37.9%	-22.5%	-4.7%	-8.3%	16.3µM*
O=C(/C=C/c1ccco1)N1CCc2ccccc21	0.4%	1.6%	-27.2%	?	-2.3%	-7.1%	16.3µM*
COc1ccc(-c2cc3ccccc3oc2=O)cc1NC(=O)c1ccc(Br)o1	8.0%	9.5%	?	?	-10.1%[11.6 µM]	11.2µM*	·	POLI cherry-pick=?
Cc1nc2sc(-c3ccccc3)cc2c(=O)n1N	-13.7%	7.1%	-10.0%	10.9%	-11.3%	0.2%	16.3µM*
Cc1ccc2[nH]c(-c3ccc(F)cc3F)cc(=O)c2c1	-14.1%	·	·	·	·	·	·
CC(C)(C)n1ncc2c(=O)n(Cc3cc(F)ccc3Cl)cnc21	-9.5%	-19.8%	?	·	·	·	·
CCCCC[C@H](O)/C=C/[C@@H]1[C@@H](C/C=C\CCCC(=O)OC)[C@@H](O)C[C@H]1O	-10.3%	?	1.26µM*	23.9%	11.9%	?	3.7%
CCc1ccc(C(=O)c2cn(CC(=O)Nc3ccc4c(c3)OCO4)c3ccc(Cl)cc3c2=O)cc1	-5.8%	-2.2%	44.4%	1.7%	·	-8.6%	·

Screening data from PubChem BioAssay.
